The full list was thinned out, with hits kept by preference.
Pf Dd2 growth: blocks in vitro growth of P. falciparum Dd2; P. falciparum Dd2 growth, SYBR Green, 72 h; actives 4.3% (n = 120,000); AID 1347417; Potency, µM (doses to about 28.9 µM), hits mostly inhibitors; active = well fitted inhibition curve with a large enough effect; also: nearly all actives have a fitted effect of over 65% in size
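Readout: SYBR Green fluorescence, 485 nm excitation, 535 nm emission, after ~16 h lysis at 37C. Before that, Dd2-infected red cells (2.5% hematocrit) grew 72 h with compound, 29 uM top final concentration.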
Large screens that a line does not name were inactive.

Cc1noc(C)c1C(=O)N1CCN(c2cc(Cl)ncn2)C(=O)C1	none
CCOc1ccc(Nc2nc(-c3cccc(Cl)c3)c3c(n2)-c2ccccc2OC3)cc1	Pf Dd2 growth 10µM
CN(C)c1nccnc1OC1CCN(C(=O)CCc2ccccc2)C1 (stereo not given)	none
CCC(=O)N1CCC(Cc2ncc(C)n2C2CC2)C1 (stereo not given)	none
CN1CCN([C@H]2CCN(C(=O)NCCc3ccccc3)C[C@H]2CCC(=O)O)CC1	none
O=C(CCS(=O)(=O)c1cc(Br)cc2c1N(C(=O)C1CC1)CC2)N1CCN(c2ccc(F)cc2)CC1	Pf Dd2 growth 7.9µM
O=C(Nc1ccc2oc(-c3cccnc3)nc2c1)c1cccc(Br)c1	none
O=C1Nc2ccccc2CC12CCCN(Cc1ccc(C(F)(F)F)cc1)C2 (stereo not given)	none
NCCc1cccc(CN2CCC(Oc3cccc(F)c3)CC2)c1	Pf Dd2 growth 10µM
CN1c2cc(C(=O)Nc3cccc(OC(F)(F)F)c3)ccc2C(=O)N2CCCC21 (stereo not given)	none
COc1cccc(S(=O)(=O)N2CCCC(Cc3nncn3CC3CC3)C2)c1 (stereo not given)	none
CC(=O)N1CCC(N2CC3(C2)C(=O)N(Cc2ccccc2Cl)C(=O)[C@@H]2C[C@@H](O)CN23)CC1	Pf Dd2 growth 7.1µM
CCOc1ccccc1NC(=O)c1c(NC(=O)c2cccc(C)c2)sc2c1CCCC2	Pf Dd2 growth 8.9µM
Cc1ccc(S(=O)(=O)Nc2nc3n(n2)C(c2ccccc2Cl)C=C(c2ccccc2)N3)cc1 (stereo not given)	none
CCOc1ccc2c(c1)c(=O)c(S(=O)(=O)c1ccc(CC)cc1)cn2Cc1cccc(Cl)c1	Pf Dd2 growth 10µM
COc1ccc2c(c1)C(C[C@H]1CN(C(=O)C3CCC3)CC[C@H]1CC(=O)O)=NCC2	none
O=C(C1CCCC1)N1CC2(CCCCN2Cc2cccnc2)Cc2ccccc21 (stereo not given)	Pf Dd2 growth 7.9µM
O=C(Nc1ccc2ncnc(N3CCCCC3)c2c1)c1cc(F)cc(F)c1	none
COc1ccc(S(=O)(=O)N[C@H]2C[C@@H](c3nc(C(C)C)no3)N(C)C2)cc1	none
COc1ccc(NC(=O)Cn2ccn3nc(-c4ccc(F)cc4)c(CO)c3c2=O)cc1	none
O=C(c1ccc(=O)[nH]c1)N(CC1CCN(Cc2ccccc2F)CC1)CC1CCCO1 (stereo not given)	none
O=C(c1cc(C2CC2)no1)N1C[C@@H](CN2CCCCC2)[C@@H](CO)C1	none
COC(=O)CNC(=O)c1nc(-c2ccc(Cl)nc2)c2cnccn12	none
COc1ccc(C2(C(=O)NCC(=O)N3CCCCCNC(=O)CC3c3ccccc3)CC2)cc1 (stereo not given)	none
COCC1(CNc2cc(C3CC(O)C3)nc(C)n2)CCCC1 (stereo not given)	none
COc1cccc(C(=O)NCC2(COc3ccccc3)C[C@@H](O)[C@@H](O)C2)c1 (stereo not given in full)	none
O=C(Nc1ccc([C@H]2OCC(=O)N(Cc3ccc(F)cc3)[C@@H]2CO)cc1)c1ccco1	none
COc1ccc(CC(=O)N[C@H](C)c2c(-c3ccc(F)cc3)noc2C(=O)O)cc1	none
CC(C)CN1C(=O)c2cccn2CC1C(=O)NCCN1CCOCC1 (stereo not given)	none
CCOc1ccccc1NC(=O)c1c(NC(=O)Cc2ccccc2)sc2c1CCCC2	none
O=C(CN1C(=O)NC(c2ccccc2Cl)C2=C1COC2=O)Nc1ccccc1 (stereo not given)	none
COc1ccc(Cl)cc1-c1ccc2c(c1)C(=O)N1CC[C@H](NC(=O)C3CCCC3)C[C@H]1C(=O)N2	none
CC(C)C(=O)Nc1ccc(C2(C(=O)NCc3ccc(F)c(Cl)c3)CCC2)cc1	none
O=C(CCc1ccccc1)NCCC1CCN(C(=O)Nc2ccccc2)CC1	none
COc1ccc(C[C@H](NC(=O)C2=C[C@@H](NC(=O)c3ccccc3Br)[C@@H](O)[C@H](O)C2)C(N)=O)cc1	none
c1ccc(CCCN2CC[C@H](c3nc4ccccc4[nH]3)C2)cc1	none
Cc1ccc(Nc2c3c(nc4nncn24)CCC3)cc1	none
COCCN1CC(CO)C2(CCN(C(=O)c3ccc4ncccc4c3)CC2)C1 (stereo not given)	none
CCOC(=O)C1(Cc2ccc(F)cc2)CCCN(C(=O)c2ccco2)C1 (stereo not given)	none
Cc1cccc(C(=O)N2CCC3(CC2)c2nc[nH]c2CCN3CC(C)C)n1	none
Fc1ccc2nc(CO[C@H]3CN(Cc4cccnc4)C[C@H]3F)[nH]c2c1	none
CN1CC2(CCN(C(=O)c3cccnc3N(C)C3CCCCC3)CC2)OC1=O	none
Cc1c(Cl)cccc1-n1ncc(C(=O)N2CCN(C)CC2)c1C1CCN(C(=O)OC(C)(C)C)CC1	none
CC(O)CN1CC2(CCC1=O)CCN(S(=O)(=O)N1CCCC1)CC2 (stereo not given)	none
CCOc1ccc(NC(=O)Nc2nnc(N3CCCCC3C)s2)cc1 (stereo not given)	Pf Dd2 growth 11µM
O=C(NCCn1cc(SCc2ccccc2Cl)c2ccccc21)c1cccs1	Pf Dd2 growth 11µM
O=C(c1cccc(O)c1)N1CC=C(c2cnc3cnc(-c4ccccc4)cn23)CC1	Pf Dd2 growth 2µM
CC(C)(C)OC(=O)N1CCC(c2c(C(=O)N3CCN(c4ncccn4)CC3)cnn2-c2ccc(F)cc2F)CC1	none
CN(CCC(O)c1ccccc1)C(=O)c1ccc2oc(-c3cccc(F)c3)nc2c1 (stereo not given)	none
CN1Cc2cccn2CC1CNC(=O)c1ccco1 (stereo not given)	none
Cc1noc([C@@H]2CC(F)(F)CN2C(=O)Cc2ccc(F)cc2)n1	none
CC(NC(=O)C1CCN(C(=O)c2ncn3c2COC(c2ccccc2)C3)CC1)c1ccc(F)cc1 (stereo not given)	none
Cn1nc(C(=O)N2CC(C)(C)C(C)(O)C2)cc1-c1cccs1 (stereo not given)	none
CCN1CC(CN(C)Cc2cn(-c3ccccc3C)nc2-c2ccc(OC)c(F)c2)CC1=O (stereo not given)	Pf Dd2 growth 10µM
Cc1noc(C)c1[S+](=O)([O-])N1CCC2(C1)C(=O)N(Cc1ccccc1)c1ccccc12 (stereo not given)	none
COc1ccc(C2C=C(c3ccccc3)Nc3nc(NS(=O)(=O)c4ccc(Cl)cc4)nn32)cc1 (stereo not given)	none
Cn1cc(C(=O)N2CC[C@@](C)(O)[C@@H](O)C2)c2ccccc21	none
Cc1noc(C)c1CC(=O)NCCc1noc(-c2ccncc2)n1	none
CCc1cccc(NC(c2ccccc2)c2nnc(-c3ccccc3F)o2)c1 (stereo not given)	Pf Dd2 growth 11µM
COc1cccc(CN2C[C@@H](CO)[C@H](C(=O)N(C)C)C2)c1	none
O=C(O)Cn1nc(N2CCN(c3ccc(F)cc3)CC2)ccc1=O	none
CCCCN(C(=O)C1CCC(CNS(=O)(=O)c2cccc3nsnc23)CC1)c1ccccc1 (stereo not given)	Pf Dd2 growth 2.2µM
CNC(=O)[C@@H]1CN(C(=O)c2cc3ccc(OC)cc3[nH]2)C[C@H]1C1CCN(C)CC1	none
Cc1ccc(CN2CCCN(S(C)(=O)=O)C(c3ccccc3)CC(=O)NCC2)o1 (stereo not given)	none
Cc1ccc(-n2c(=O)c3cccnc3n2CC(=O)Nc2cc(C)cc(C)c2)cc1	none
COc1ccc(CCNC(=O)C2CC(=O)N(CCc3ccccc3)C2)cc1OC (stereo not given)	none
CN(C)c1ccc(NC(=O)Cn2cc(S(=O)(=O)Cc3ccccc3Cl)c3ccccc32)cc1	Pf Dd2 growth 7.9µM

Bioassay records as filed in PubChem BioAssay.
